# Most compounds without a hit are left out; they make up all but 5.4% or so of the library.
# GAA850 FXN act: activators of GAA850 frataxin (FXN) promoter. HEK293 lucGAA850 FXN promoter luciferase reporter, 24 h; percent of 10 µM SAHA response. activation, % at 6 µM. 360,000 compounds, 0.56% hits. AID 540364;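 active = activation above the average of all compounds screened plus 3 SD, cutoff fixed separately per campaign, cut at about 7.5% in these data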;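 note: 0% = DMSO wells and 100% = 10 µM SAHA wells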
# DAX1 inh: inhibitors of human orphan nuclear receptor DAX1 (NR0B1); inhibition, % at 6.75 µM; 340,000 compounds, 0.99% hits; HEK293 Gal4-DAX1 luciferase reporter, luminescence; P51843;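 active = inhibition above the mean over all tested compounds plus 3 SD, cut at about 4.2% in these data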;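 note: 0% = DAX1-transfected cells with DMSO and 100% = empty-vector control cells with DMSO; inhibition shows as a rise in luminescence from relieved DAX1 repression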
# AHR act: activators of human aryl hydrocarbon receptor; P35869; AHR-responsive luciferase reporter cells, luminescence; activation, % at 5 µM; 320,000 compounds, 2.5% hits; AID 2796; in the data active = activation above about 47%;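 note: 0% = vehicle wells and 100% = reference agonist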
# Target sequence (P35869 whole entry, looked up): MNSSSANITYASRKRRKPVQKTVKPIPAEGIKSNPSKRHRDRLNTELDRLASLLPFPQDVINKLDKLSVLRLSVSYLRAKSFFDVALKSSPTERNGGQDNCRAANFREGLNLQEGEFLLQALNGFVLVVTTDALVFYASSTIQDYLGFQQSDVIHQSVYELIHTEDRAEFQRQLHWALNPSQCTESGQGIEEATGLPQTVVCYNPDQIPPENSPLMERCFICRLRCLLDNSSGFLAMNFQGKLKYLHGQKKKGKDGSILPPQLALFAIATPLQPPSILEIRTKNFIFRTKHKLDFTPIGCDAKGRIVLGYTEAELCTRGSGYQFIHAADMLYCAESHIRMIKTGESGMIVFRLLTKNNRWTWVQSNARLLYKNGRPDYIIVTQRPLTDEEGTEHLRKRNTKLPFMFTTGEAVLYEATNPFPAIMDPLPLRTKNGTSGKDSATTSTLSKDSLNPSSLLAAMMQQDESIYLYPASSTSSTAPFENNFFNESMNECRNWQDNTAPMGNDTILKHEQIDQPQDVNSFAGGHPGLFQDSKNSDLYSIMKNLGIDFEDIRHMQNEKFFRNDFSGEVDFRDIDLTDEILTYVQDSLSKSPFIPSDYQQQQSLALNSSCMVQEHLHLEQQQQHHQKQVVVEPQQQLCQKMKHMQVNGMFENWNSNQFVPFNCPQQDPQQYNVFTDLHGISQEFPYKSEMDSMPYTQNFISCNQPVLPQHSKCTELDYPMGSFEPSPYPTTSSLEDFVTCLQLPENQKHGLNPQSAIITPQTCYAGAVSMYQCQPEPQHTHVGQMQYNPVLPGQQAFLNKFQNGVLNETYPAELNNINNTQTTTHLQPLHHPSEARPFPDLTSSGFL
# HSF-1 act: increases HSF-1 driven luciferase reporter signal | AID 504408 | NIH3T3-HGL HSF-1 luciferase reporter, MG132, 8 h; 100% = twice DMSO control signal | activation, % at 9 µM | 300,000 compounds, 1.7% hits;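 active = mean replicate activation of at least 50% with a set share of replicates each reaching 50%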;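 note: 0% = median of the neutral control wells and 100% = twice that signal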
# HSF1 inh: HSF1 inhibition | AID 2098 | NIH3T3-HGL HSE-luciferase, MG132-induced, luminescence 8 h; stronger effect = lower value | activity change, negative = inhibition, % at 7.5 µM (by protocol) | 300,000 compounds, 0.77% hits;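 active = more than half of replicate wells show activity change below -50%, luminescence cut by over half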;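 note: luciferase reports HSF-1 transcriptional activity via heat shock element; 0% = median of DMSO wells and -100% = zero luminescence signal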
# Active calls of the source: *; x = not tested or not shown.
SMILES,GAA850 FXN act,DAX1 inh,AHR act,HSF-1 act,HSF1 inh
CCC1(c2ccccc2)SC(N)=NC1=O (stereo unspecified),0,6.6*,x,x,x
Cc1ccc(Nc2cc(-n3cccn3)ncn2)c(C)c1,3,3,15,52*,41
COC(=O)c1cnc2c(c(C)nn2C)c1OC,1,x,-1,59*,19
Cc1cc2c(C)nc(Cc3ccccc3)nc2o1,0,0,54*,-1,1
Cc1ccc(NC(=O)c2cnn(-c3ccccc3)c2C)cc1,2,2,-10,72*,37
COc1ccc(-n2c(-c3ccc(F)cc3)cnc2SCC(=O)NCc2ccco2)cc1,3,-1,2,-62,-54*
Cc1ccccc1CN1CCCC(C(=O)Nc2ccccc2Oc2cccnc2)C1 (stereo unspecified),-1,1,10,9,2
Nc1nnc(SCc2c(F)cccc2Cl)s1,1,2,-4,77*,45
O=P(NC1CCCCC1)(c1ccccc1)c1ccccc1,0,1,x,x,x
O=C(NC(=S)NCCc1ccccc1)c1ccccc1,4,1,69*,24,14
Nc1ccc(N=Nc2ccccc2O)c(N)c1,2,x,72*,-4,-1
COc1cc(Cl)c(CC(=O)c2c[nH]c3ccccc23)cc1OC,-1,-2,2,62*,13
COc1ccc(-c2noc(CCC(=O)N3CCN(c4ccc(Cl)cc4)CC3)n2)cc1,-1,-1,x,x,x
Brc1ccc(-c2nc(-c3cccnc3)no2)o1,1,2,63*,14,14
CN(C)c1ccc(NC(=O)CSc2nnc(-c3cnccn3)n2C)cc1,-2,1,51*,11,-3
C=CCNC(=O)c1ccccc1NC(=O)c1ccc(Cl)c(S(=O)(=O)Nc2ccccc2)c1,-2,0,1,x,x
CCOC(=O)C(C)(C)N(Cc1ccc(Cl)cc1)S(=O)(=O)c1ccc(Cl)c([N+](=O)[O-])c1,x,x,-3,66*,33
CN(Cc1ccc(OC(F)F)cc1)C(=O)c1ccc2c(=O)n3c(nc2c1)CCC3,0,-1,1,0,-2
Cc1cccc(C)c1NC(=O)COc1cccc(/C=N/NC(=O)C(=O)NCc2ccccc2)c1,0,0,1,2,-12
CNc1ccc(-c2cccc(C#N)c2)cn1,4,x,x,x,x
Cc1c(C(=O)NNC(=O)c2ccccc2O)oc2ccc(Br)cc12,1,2,51*,9,6
NS(=O)(=O)c1ccc(N=Nc2c(O)ccc3ccccc23)cc1,7,-2,4,-5,0
COc1ccc([C@H]2C[C@@H](O)[C@H](n3cc(COC(=O)c4ccccc4)nn3)CN2CC2CCCCC2)cc1,2,2,x,x,x
CCN(CC)C(=O)Cn1cc(C(=O)C(=O)N2CCN(c3ccccc3)CC2)c2ccccc21,-1,0,2,-8,1
O=C(O)Cn1nc(-c2ccccc2)cc1-c1ccccc1,0,3,7,13,6
SMILES,GAA850 FXN act,DAX1 inh,AHR act,HSF-1 act,HSF1 inh
COc1cccc(N=C(N)N)c1,3,-1,3,-1,0
CC(C)C[C@@]12C(=O)N(c3cccc(Br)c3)C(=O)N1[C@H](c1ccc(Cl)cc1)[C@@H]1C(=O)N(C3CCCCC3)C(=O)[C@@H]12,3,0,1,-9,-3
Cc1ccc2c(c1)NC(=O)C(CC(=O)NCCCN1CCCCC1)O2 (stereo unspecified),1,4.5*,2,-2,3
CCCS(=O)(=O)n1nc(-c2ccc(OC)cc2OC)cc1N,1,0,62*,8,7
CNC(=O)/C(C#N)=C/c1ccc(-c2ccc(Cl)cc2)o1,7,1,11,73*,30
CCc1ccc(-c2nc(CSCC(=O)NCc3ccco3)c(C)o2)cc1,-13,-3,x,-77,-72*
COc1cc(-c2noc(C)c2C#Cc2nccn2C)cc(OC)c1OC,-2,0,66*,5,2
O=C(COC(=O)c1ccccn1)NC(=O)c1ccccc1,1,-1,0,x,x
CCCc1cc(=O)oc2cc(OCC(=O)NCCCN3CCCC3=O)ccc12,0,0,22,-11,-4
CC(=O)N1CCN(C(=O)CCC(=O)O)CC1,2,0,-2,-4,-7
O=C(O)CN1C(=O)C2C3CCC(C3)C2C1=O (stereo unspecified),-1,1,x,x,x
COC(=O)c1ccc(/C=N/NC(=S)NCCN2CCOCC2)cc1,1,-2,16,20,3
Cn1c(NCc2c[nH]c3ccccc23)nc2ccccc21,1,2,74*,20,13
Fc1ccc(N=C2NN=C(c3cc(F)ccc3F)CS2)cc1,2,1,12,x,x
Cc1ccccc1-c1nnc(SCc2ccccc2)o1,1,4,-4,64*,44
N/C(=N\OC(=O)CSc1ccccc1)c1ccc([N+](=O)[O-])cc1,4,3,9,x,x
COc1ccccc1-c1noc(CCC(=O)NC2CCCCC2)n1,0,1,11,12,-2
COc1cc(-n2nc(C)c3c2OC(N)=C(C#N)C3c2ccccc2)c(Cl)c(Br)c1O (stereo unspecified),0,1,8,78*,53
CC(C)(C)NC(=O)CN(Cc1cccs1)C(=O)CNS(=O)(=O)c1ccc(F)cc1,0,-1,-1,1,3
O=C(NCC1COc2ccccc2O1)c1ccc(Cl)cc1 (stereo unspecified),3,2,10,62*,31
COc1ccc(OCc2nnnn2-c2ccccc2)cc1,-1,-1,0,55*,14
Cc1cc(C)nc(-n2cc(C(=O)c3cc(F)ccc3O)cn2)n1,1,0,53*,24,5
Cc1noc(NS(=O)(=O)c2ccc(N3Cc4ccccc4C3=O)cc2)c1C,-1,0,-3,-89,-85*
O=C(CN(CC(=O)N1CCOCC1)S(=O)(=O)c1ccc(Br)s1)N1CCOCC1,1,6.8*,1,-6,5
O=[N+]([O-])c1ccc(/C=N/n2cnc3ccccc32)s1,-2,-3,27,63*,37
SMILES,GAA850 FXN act,DAX1 inh,AHR act,HSF-1 act,HSF1 inh
c1csc(-c2nn3c(C4COc5ccccc5O4)nnc3s2)c1 (stereo unspecified),7,0,62*,x,x
COc1cc2oc(=O)ccc2cc1-c1c(OC)ccc2ccc(=O)oc12,-3,0,2,x,x
O=C(OCC(=O)N1CCCCCC1)c1ccc([N+](=O)[O-])cc1Cl,1,0,0,6,-4
Cc1ccc(-c2cc(C(=O)N/N=C/C(Br)=C/c3ccccc3)n[nH]2)o1,6,-1,8,121*,91
COc1ccc([C@H]2CC(=O)C=C(c3ccc4cc[nH]c4c3)C2)cc1,1,1,16,x,x
CC1(C)Cc2c(C#N)c(N3CCCC3)nc(-c3ccco3)c2CO1,0,2,-2,111*,57
